# Reference: PubChem BioAssay
# Activity calls are given as the source filed them. Unless noted, no rule for the calls is given here.
# Experiments:
# [1] = compounds binding Alexa647 anti-His antibody – biochemical, small-molecule microarray, 635 nm fluorescence, artefact control for SMM control protein annotation, primary screen (AID 1128); conditions: higher = more signal;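 also: score merges feature fluorescence with signal-to-noise for each printed compound spot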
# [2] = test system: Human papillomavirus type 1a E7 protein (residues 1-88); assay: HPV1a E7 small-molecule binders, primary screen, biochemical, small-molecule microarray, residues 1-88, 635 nm (AID 1129); conditions: small-molecule microarray binding, fluorescence 635 nm; higher = more signal
# [3] = biological target: Focal adhesion kinase 1 (Homo sapiens) (UniProt Q05397); assay: PTK2 protein binding on printed compound slides – biochemical, small-molecule microarray, 635/667 nm fluorescence, BSA, DTT, primary screen (AID 1130); conditions: 635 nm fluorescence, higher = more signal;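 also: composite of spot emission at 667 nm and signal to noise over triplicate slides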
# [4] = test system: Fibrinogen (Alexa647-labelled); assay: Alexa647-fibrinogen binding to printed small molecules – biochemical, small-molecule microarray, 635/667 nm fluorescence, artefact control for SMM control-protein annotation, profiling panel (AID 1131); conditions: fibrinogen-A647 binding fluorescence, higher = more signal;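 also: z-score merges 667 nm fluorescence with per-spot signal-to-noise over triplicate slides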
# [5] = biological target: Follistatin (Homo sapiens) (UniProt P19883); assay: FST protein binding to printed compounds – biochemical, small-molecule microarray, 635/667 nm fluorescence, primary screen (AID 1132); conditions: 635 nm fluorescence, higher = more signal
# [6] = biological target: Fibroblast growth factor 2 (Homo sapiens) (UniProt P09038); assay: basic fibroblast growth factor binding to printed compounds – biochemical, small-molecule microarray, 635/667 nm fluorescence, primary screen (AID 1133); conditions: FGF2, fluorescence 635/667, higher = more signal
# [7] = JC-1 mitochondrial potential readout, lung cancer cells – cell-based, A549, JC-1 fluorescence, basal, 24 h, 100 nL, profiling panel (AID 1138); conditions: higher = more signal;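 also: A549 lung adenocarcinoma cells under basal conditions with no added stimulus; test concentration not given here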
# Lefty1 = Lefty1 protein binding to printed compounds – biochemical, small-molecule microarray, 635/667 nm fluorescence, primary screen (AID 1139); conditions: fluorescence 635/667, higher = more signal
# [8] = test system: wheat germ agglutinin (Triticum aestivum), Alexa647-labelled; assay: Alexa647-WGA lectin binding to printed small molecules – biochemical, small-molecule microarray, 635/667 nm fluorescence, artefact control for SMM control-protein annotation, profiling panel (AID 1140); conditions: WGA-A647 binding, 635 nm fluorescence, higher = more signal;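 also: score merges 667 nm feature emission with signal to noise over triplicate slides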
# [9] = biological target: Luciferin 4-monooxygenase (Photinus pyralis) (UniProt P08659); assay: inhibition of purified Photinus pyralis luciferase – biochemical, luminescence, purified enzyme, 2006 set, primary screen (AID 1141); conditions: purified firefly luciferase, SteadyGlo luminescence, 30 min; higher = more signal, called active from +8 up or from −8 down;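 also: cell-free assay with purified firefly luciferase at 100 ng per well in PBS; test concentration not given here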
# [10] = test system: Wnt5a (protein binding on small-molecule microarray); assay: small molecules binding Wnt5a protein – biophysical, small-molecule microarray, 635/667 nm fluorescence, primary screen (AID 1142); conditions: 635 nm fluorescence, higher = more signal;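 also: fluorescence read at 667 nm with signal to noise per printed feature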
# [11] = ATP-based viability of Huh7 replicon cells – cell-based, CellTiter-Glo luminescence, basal, 48 h, cytotoxicity control for HCV replication inhibitor project, primary screen (AID 1143); conditions: higher = more signal, called active from +8 up or from −8 down;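 also: Huh7 hepatoma cells carrying a hepatitis C replication reporter with no stimulus; test concentration not given here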
# [12] = Pseudomonas biofilm growth suppression – PAO1 strain, BacTiter-Glo luminescence, LB-PBS, primary screen (AID 1144); conditions: P. aeruginosa PAO1 biofilm, 12 h, higher = more signal
# [13] = basal CRE-LacZ reporter activity in PC12 – cell-based, unstimulated, primary screen (AID 1145); conditions: no forskolin, luminescence, 4.5 h, higher = more signal, called active from +8 up or from −8 down
# [14] = forskolin-driven CRE-LacZ activity in PC12 – cell-based, CRE-LacZ reporter, forskolin-stimulated, primary screen (AID 1146); conditions: luminescence, 4.5 h, higher = more signal, called active from +8 up or from −8 down;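 also: PC12 cells with 6xCRE LacZ reporter stimulated by forskolin 10 µM; beta-galactosidase reporter signal reflecting CREB driven transcription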
# [15] = biological target: Streptavidin (Streptomyces avidinii) (UniProt P22629); assay: compounds binding control protein streptavidin – biophysical, small-molecule microarray, 635/667 nm fluorescence, artefact control for SMM compound annotation, primary screen (AID 1147); conditions: higher = more signal;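 also: signal reflects streptavidin binding to arrayed compounds as a control protein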
# [16] = probe aInhba binding on compound microarray – biochemical, small-molecule microarray, 635/667 nm fluorescence, primary screen (AID 1148); conditions: higher = more signal;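 also: score merges 667nm spot fluorescence with signal-to-noise for antibody binding to printed compounds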
# Torsin-1A (Homo sapiens) [17] = biological target: Torsin-1A (Homo sapiens) (UniProt O14656); assay: TOR1A wild-type binding on microarray – cell lysate, small-molecule microarray, lysate, 635/667 nm, primary screen (AID 1149); conditions: COS7 hTOR1A-WT lysate, 635 nm fluorescence, higher = more signal
# Torsin-1A (Homo sapiens) [18] = biological target: Torsin-1A (Homo sapiens) (UniProt O14656); assay: torsin A mutant lysate binding on microarrays – cell lysate, small-molecule microarray, COS7 lysate, 635/667 nm fluorescence, primary screen (AID 1150); conditions: COS7 hTOR1A mutant lysate, 635 nm fluorescence, higher = more signal;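 also: score pools 667 nm emission and signal to noise measuring lysate protein binding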
# [19] = test system: Sonic hedgehog protein (Shh); assay: Sonic hedgehog microarray binding compounds – biochemical, small-molecule microarray, 635/667 nm fluorescence, primary screen (AID 1151); conditions: 635 nm fluorescence, higher = more signal;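 also: Shh protein binding to compounds spotted on small-molecule microarray slides; score combines spot fluorescence intensity with signal-to-noise across triplicate slides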
# Sequence of Fibroblast growth factor 2 (Homo sapiens) (P09038 whole entry, looked up): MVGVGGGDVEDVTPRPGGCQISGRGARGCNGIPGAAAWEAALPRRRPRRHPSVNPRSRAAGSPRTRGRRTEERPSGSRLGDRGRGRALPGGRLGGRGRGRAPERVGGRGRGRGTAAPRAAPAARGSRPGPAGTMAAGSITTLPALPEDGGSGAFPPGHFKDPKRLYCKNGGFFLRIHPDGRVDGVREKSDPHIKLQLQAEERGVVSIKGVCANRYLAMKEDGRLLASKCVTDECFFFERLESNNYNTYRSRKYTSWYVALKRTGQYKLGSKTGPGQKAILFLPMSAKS
# Sequence of Streptavidin (Streptomyces avidinii) (P22629 whole entry, looked up): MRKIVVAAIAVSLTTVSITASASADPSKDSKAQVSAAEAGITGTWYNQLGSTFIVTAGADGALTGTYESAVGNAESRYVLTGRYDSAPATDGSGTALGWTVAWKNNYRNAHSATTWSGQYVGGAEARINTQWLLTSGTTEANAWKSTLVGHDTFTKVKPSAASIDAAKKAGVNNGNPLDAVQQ
# Sequence of Focal adhesion kinase 1 (Homo sapiens) (Q05397 whole entry, looked up): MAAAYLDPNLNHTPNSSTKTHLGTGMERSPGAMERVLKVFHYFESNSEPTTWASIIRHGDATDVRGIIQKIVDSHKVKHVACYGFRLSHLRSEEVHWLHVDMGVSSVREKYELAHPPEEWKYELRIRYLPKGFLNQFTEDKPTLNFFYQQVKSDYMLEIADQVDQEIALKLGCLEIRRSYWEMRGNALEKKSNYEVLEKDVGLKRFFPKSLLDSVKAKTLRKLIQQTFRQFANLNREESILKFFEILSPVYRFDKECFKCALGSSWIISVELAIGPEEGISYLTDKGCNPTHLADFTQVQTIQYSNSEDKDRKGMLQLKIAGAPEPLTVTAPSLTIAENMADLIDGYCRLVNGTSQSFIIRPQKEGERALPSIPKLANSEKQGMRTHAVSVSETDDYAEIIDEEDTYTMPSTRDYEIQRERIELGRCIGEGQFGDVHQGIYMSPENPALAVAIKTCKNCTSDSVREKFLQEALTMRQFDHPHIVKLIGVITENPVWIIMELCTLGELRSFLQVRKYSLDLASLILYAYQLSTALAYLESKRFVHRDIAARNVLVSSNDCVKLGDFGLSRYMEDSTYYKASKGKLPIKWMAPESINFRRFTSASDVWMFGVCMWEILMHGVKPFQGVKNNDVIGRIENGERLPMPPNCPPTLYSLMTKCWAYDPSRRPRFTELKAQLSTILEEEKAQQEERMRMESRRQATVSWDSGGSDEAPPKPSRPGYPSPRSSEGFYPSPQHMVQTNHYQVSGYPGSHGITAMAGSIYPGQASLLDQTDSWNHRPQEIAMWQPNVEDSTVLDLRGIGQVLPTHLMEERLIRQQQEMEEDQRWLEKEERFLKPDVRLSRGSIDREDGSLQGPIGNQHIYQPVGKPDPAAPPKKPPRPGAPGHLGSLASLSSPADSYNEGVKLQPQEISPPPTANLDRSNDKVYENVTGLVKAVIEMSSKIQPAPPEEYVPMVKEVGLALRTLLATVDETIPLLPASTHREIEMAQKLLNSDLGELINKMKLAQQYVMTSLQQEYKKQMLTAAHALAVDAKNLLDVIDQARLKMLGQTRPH
# Sequence of Luciferin 4-monooxygenase (Photinus pyralis) (P08659 whole entry, looked up): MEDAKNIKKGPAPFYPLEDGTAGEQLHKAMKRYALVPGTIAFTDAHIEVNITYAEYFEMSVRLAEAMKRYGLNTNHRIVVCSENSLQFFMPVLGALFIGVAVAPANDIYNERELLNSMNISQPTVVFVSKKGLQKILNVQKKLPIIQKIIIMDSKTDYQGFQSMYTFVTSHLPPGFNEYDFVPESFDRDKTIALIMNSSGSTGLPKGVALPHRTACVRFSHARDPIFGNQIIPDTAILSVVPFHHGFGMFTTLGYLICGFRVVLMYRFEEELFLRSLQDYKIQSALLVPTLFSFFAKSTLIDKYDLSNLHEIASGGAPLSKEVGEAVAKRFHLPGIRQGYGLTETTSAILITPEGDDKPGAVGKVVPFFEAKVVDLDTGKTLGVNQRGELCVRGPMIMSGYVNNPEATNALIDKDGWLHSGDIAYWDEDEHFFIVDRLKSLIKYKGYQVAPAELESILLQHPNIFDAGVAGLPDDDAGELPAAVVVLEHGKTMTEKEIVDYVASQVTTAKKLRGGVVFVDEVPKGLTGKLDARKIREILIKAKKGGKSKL
# Sequence of Torsin-1A (Homo sapiens) (O14656 whole entry, looked up): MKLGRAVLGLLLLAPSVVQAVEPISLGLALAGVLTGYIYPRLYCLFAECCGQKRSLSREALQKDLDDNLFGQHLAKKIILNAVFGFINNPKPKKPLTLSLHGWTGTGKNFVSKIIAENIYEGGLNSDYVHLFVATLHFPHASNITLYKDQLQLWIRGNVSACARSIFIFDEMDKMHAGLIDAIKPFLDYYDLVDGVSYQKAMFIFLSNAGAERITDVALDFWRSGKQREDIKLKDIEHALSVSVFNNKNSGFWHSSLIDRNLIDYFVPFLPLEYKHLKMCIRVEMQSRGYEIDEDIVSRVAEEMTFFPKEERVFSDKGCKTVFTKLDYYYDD
# Sequence of Follistatin (Homo sapiens) (P19883 whole entry, looked up): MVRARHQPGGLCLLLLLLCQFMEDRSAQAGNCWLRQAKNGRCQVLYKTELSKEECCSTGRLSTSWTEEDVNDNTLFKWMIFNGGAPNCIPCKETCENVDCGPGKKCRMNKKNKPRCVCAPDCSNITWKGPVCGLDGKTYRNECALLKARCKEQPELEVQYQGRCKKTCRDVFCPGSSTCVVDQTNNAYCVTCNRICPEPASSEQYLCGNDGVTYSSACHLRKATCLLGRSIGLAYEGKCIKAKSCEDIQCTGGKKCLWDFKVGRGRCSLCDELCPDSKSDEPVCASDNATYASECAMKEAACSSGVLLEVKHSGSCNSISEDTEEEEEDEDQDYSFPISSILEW
Structure (SMILES),composite z-score [1],composite z-score [2],composite z-score [3],composite z-score [4],composite z-score [5],composite z-score [6],z-score [7],composite z-score (Lefty1),composite z-score [8],z-score [9],composite z-score [10],z-score [11],z-score [12],z-score [13],z-score [14],composite z-score [15],composite z-score [16],composite z-score (Torsin-1A (Homo sapiens) [17]),composite z-score (Torsin-1A (Homo sapiens) [18]),composite z-score [19]
CCCC[C@@H]1C[C@H]1[C@@H](NS(=O)(=O)c1cccc2cccnc12)c1ccc(-c2ccccc2)cc1,0.983,1.08,0.479,-0.809,0.0634,-1.06,0.164,-0.805,0.366,0.633 (inactive),-0.0366,-0.325 (inactive),-1.02 (inactive),0.204 (inactive),1.62 (inactive),0.731,0.134,-0.199,-0.199,-1.66
C#C[C@@H]1Oc2ccccc2S(=O)(=O)N2CCC[C@H]12,0.104,-0.283,0.193,-0.635,0.562,0.155,-0.273,0.0495,-0.249,-0.0351 (inactive),0.0869,0.299 (inactive),0.405 (inactive),1.58 (inactive),0.14 (inactive),0.261,-0.154,-0.0705,0.0535,0.101
COC(=O)CC=C[C@H](C)[C@@H](OCc1ccccc1Br)C(C)C,0.219,-0.161,0.0767,-0.263,0.292,-0.0207,1.32,0.646,0.0141,-0.401 (inactive),-0.106,0.298 (inactive),-0.643 (inactive),0.194 (inactive),0.615 (inactive),0.228,-0.128,0.066,0.674,0.438
COC(=O)c1c(CC[C@@H](CO)NC(=O)N[C@H](Cc2ccccc2)Cn2cc(-c3ccccc3N)nn2)oc(C(C)=O)c1C(=O)OC,1.35,1.17,-0.422,0.323,0.629,0.237,0.34,0.348,1.14,-0.197 (inactive),-0.0029,-0.145 (inactive),0.41 (inactive),3.84 (inactive),-0.687 (inactive),2.14,0.449,0.481,0.794,0.352
C[C@@H]1C=CCC(=O)OC[C@H](C)C(=O)N2CCC[C@H]2C(=O)OC1,2.67,0.589,-0.344,-0.592,1.31,1.74,-0.741,1.59,-0.273,1.1 (inactive),0.15,0.111 (inactive),-0.736 (inactive),-0.264 (inactive),-0.0697 (inactive),0.245,-0.21,3.08,2.85,2.33
C=CC[C@@H]1C=C[C@H](ON=C(C)CCN2CCc3nc(CC)c(CC)cc3C2)[C@@H](CO)O1,0.242,-0.202,-0.191,-1.5,1.3,0.466,2.17,1.48,0.0749,0.624 (inactive),0.255,-0.667 (inactive),0.983 (inactive),3.51 (inactive),0.319 (inactive),0.372,0.0785,0.97,1.12,1.85
CN(C)c1ccc(C(O)C2C=CC3C(=O)N(c4ccccc4)C(=O)C3N2Nc2ccccc2F)cc1 (stereo not given),1.68,1.24,0.0651,0.793,0.404,-0.872,-1.06,0.0136,0.792,-0.484 (inactive),0.0698,-1.3 (inactive),0.136 (inactive),2.56 (inactive),1.03 (inactive),0.557,-0.125,0.221,0.15,-0.378
O=C1C[C@@H](O)[C@@H](O)[C@@H]2[C@@H]3C(=O)N(c4cccc(Oc5ccccc5)c4)C(=O)[C@@H]3CC[C@@H]12,0.161,0.783,0.35,0.725,0.91,0.679,0.844,0.661,0.428,-0.44 (inactive),0.111,-0.146 (inactive),1.27 (inactive),1.24 (inactive),0.061 (inactive),0.251,0.0227,0.446,0.463,0.521
CC=CC1=C(CO)[C@H](O)[C@H]2O[C@H]2[C@H]1O,0.189,0.277,-0.0741,-0.0409,0.589,1.06,-0.565,0.871,-0.191,-0.115 (inactive),0.261,0.678 (inactive),1.58 (inactive),0.292 (inactive),0.798 (inactive),0.082,-0.0719,0.769,-0.0205,1.14
COCCCNC(=O)[C@]1(Cc2ccccc2)N=C(c2ccc(OCCCO)cc2)O[C@@H]1c1ccccc1,1.26,1.23,1.03,0.99,0.355,0.827,0.549,-0.334,1.09,-0.515 (inactive),0.424,-2.94 (inactive),-0.0581 (inactive),0.423 (inactive),-1.36 (inactive),0.661,0.142,0.445,0.992,-0.521
